From PubChem BioAssay (NCATS)
Unmarked numbers belong to inactive results. Records with an inconclusive call do not appear. A call without a number means that no potency is given here. Active and inactive are the calls of the source. Unless noted, calls come from the whole dose curve; as a rule, active = well fitted curve in the direction sought with a large enough effect; inconclusive = small, poorly fitted or top-dose-only effect, or another doubt; inactive = no such curve, though single readings can be large; an effect the other way counts as inactive or inconclusive.

Legend:
[1] = molecular target: Cytochrome P450 1A2 (Homo sapiens) (UniProt P05177); assay: p450-cyp1a2 (AID 410; calls by dose curve; note: potency is the fitted concentration of half-maximal effect)
In short: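 Luminescent readout of luciferin formed from Luciferin-ME by human CYP1A2; data normalized against complete inhibition by 57 uM furafylline. Enzyme 20nM, substrate 100uM at Km, 100mM KPO4 buffer, 60 min reaction at room temperature.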

[2] = molecular target: Glucocorticoid receptor (Homo sapiens) (UniProt P04150); assay: GR-GFP Redistribution (AID 450;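 active = compounds whose dose series gives a full or clear partial fitted curve of increased nuclear translocation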; note: potency is the fitted concentration of half-maximal effect)
[3] = molecular target: Glucocorticoid receptor (Homo sapiens) (UniProt P04150); assay: GR-EFC Redistribution (AID 451; calls by dose curve; note: potency is the fitted concentration of half-maximal effect); settings: CHO-K1 GR-EFC translocation, beta-gal luminescence, 2 h
In short: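 CHO-K1 cells expressing nuclear EA and GR-ED fragments of b-gal; compounds titrated up to 46 uM final, 2 h at 37 C. GR nuclear translocation read as complemented b-gal luminescence after 1 h RT detection.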

[4] = molecular target: Mitogen-activated protein kinase 10 (Mus musculus) (UniProt Q61831); assay: JNK3 AlphaScreen Assay (AID 530; active = well fitted curve in either direction with a large enough effect, not every such curve was filed as active;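 note: kinase came from lysate of stimulated human HepG2 cells; signal reports phosphorylation of biotinylated GST-cJun 1-79 at Ser73 with 10 µM ATP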)
In short: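 Pre-activated (IL-1β/TNFα) JNK3 in HepG2 lysates phosphorylates biotin-GST-cJun(1-79), 10 uM ATP; anti-phospho-cJun(Ser73) AlphaScreen read at room temperature, pH 7.6 Tris buffer. Compounds pre-incubated 15 min as titrations.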

[5] = molecular target: ATP-dependent 6-phosphofructokinase (Trypanosoma brucei brucei) (UniProt O15648); assay: qHTS Assay to Find Inhibitors of T. brucei phosphofructokinase: hit validation (AID 492961);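 note: luminescence reports ADP formed as PFK phosphorylates fructose-6-phosphate with ATP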
In short: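 Compounds titrated; %activity normalized to 0x and 1x enzyme controls, curve-fitted. Readout: ADP-Glo luminescence after 45 min room-temperature reaction of 1.25 nM PFK, 0.1 mM ATP, 0.5 mM F6P, pH 8.0.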

[6] = molecular target: DNA dC->dU-editing enzyme APOBEC-3G (Homo sapiens) (UniProt Q9HC16); assay: qHTS for inhibitors of Vif-A3G interactions: Validation (AID 588379)
In short: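 HeLa cells stably expressing Vif and A3G-eYFP, 700 cells/well, incubated overnight at 37 deg C, then exposed to compound overnight at 37 deg C. Inhibition of Vif-mediated degradation read as increased yellow fluorescence (Ex 488/Em 500-530) by laser-scanning cytometry.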

[7] = S16 Schwann cell PMP22 intronic element firefly luciferase assay (AID 624032); note: nearly all actives have a fitted effect of over 30% in size
In short: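 Rat S16 Schwann cells stably carrying firefly luciferase driven by a PMP22 intronic element, in 10% FBS, treated 24 h at 37 C. ONE-Glo luminescence normalized to PTC124 control and DMSO (0%); curves classed by r2, magnitude and activity.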

[8] = S16 Schwann cell PMP22 intronic element beta-lactamase assay (AID 624044; calls by dose curve; note: nearly all actives have a fitted effect of over 15% in size); settings: S16 rat Schwann cells, PMP22 element beta-lactamase FRET, 24 h; ratio activity, negative = inhibition: at 38.3 µM (top of the series)
In short: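 Rat S16 Schwann cells with beta-Lac driven by a PMP22 intronic element, compound-treated 24 h at 37 °C. LiveBLAzer FRET B/G read: 460 nm normalized to potassium clavulanate vs DMSO; 535 nm FRET as viability; concentration-effect curves classified.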

[9] = tested on: 7G8; assay: qHTS profiling for inhibitors of Plasmodium falciparum proliferation (AID 504749); note: nearly all actives have a fitted effect of over 60% in size; note: potency is the fitted concentration of half-maximal effect; settings: P. falciparum in erythrocytes, SYBR Green DNA, 72 h; series mostly up to 28.7 µM
In short: (§1)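 P. falciparum-infected erythrocytes (0.3% parasitemia, 2.5% hematocrit) incubated with compound 72 h at 37 C, 5% CO2. Parasite DNA detected by SYBR Green after lysis, overnight at room temperature; normalised to 0.29 uM artemisinin and DMSO.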

[10] = tested on: AA1029; assay: as above; settings: P. falciparum in erythrocytes, SYBR Green DNA, 72 h; series mostly up to 28.7 µM
In short: as §1

[11] = tested on: ATS95; assay: as above; settings: P. falciparum in erythrocytes, SYBR Green DNA, 72 h; series mostly up to 28.7 µM
In short: as §1

[12] = tested on: C2A; assay: as above; settings: P. falciparum in erythrocytes, SYBR Green DNA, 72 h; series mostly up to 28.7 µM
In short: as §1

[13] = tested on: CP252; assay: as above; settings: P. falciparum in erythrocytes, SYBR Green DNA, 72 h; series mostly up to 28.7 µM
In short: as §1

[14] = tested on: CP262; assay: as above; settings: P. falciparum in erythrocytes, SYBR Green DNA, 72 h; series mostly up to 28.7 µM
In short: as §1

[15] = tested on: ECU; assay: as above; settings: P. falciparum in erythrocytes, SYBR Green DNA, 72 h; series mostly up to 28.7 µM
In short: as §1

[16] = tested on: JCK; assay: as above; settings: P. falciparum in erythrocytes, SYBR Green DNA, 72 h; series mostly up to 28.7 µM
In short: as §1

[17] = tested on: PAD; assay: as above; settings: P. falciparum in erythrocytes, SYBR Green DNA, 72 h; series mostly up to 28.7 µM
In short: as §1

[18] = tested on: PC15; assay: as above; settings: P. falciparum in erythrocytes, SYBR Green DNA, 72 h; series mostly up to 28.7 µM
In short: as §1

[19] = tested on: PC49; assay: as above; settings: P. falciparum in erythrocytes, SYBR Green DNA, 72 h; series mostly up to 28.7 µM
In short: as §1

[20] = tested on: SC27B; assay: as above; settings: P. falciparum in erythrocytes, SYBR Green DNA, 72 h; series mostly up to 28.7 µM
In short: as §1

[21] = tested on: TAB113; assay: as above; settings: P. falciparum in erythrocytes, SYBR Green DNA, 72 h; series mostly up to 28.7 µM
In short: as §1

[22] = NFAT Signaling Pathway (AID 444; active = well fitted curve in either direction with a large enough effect, not every such curve was filed as active;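 note: carbachol stimulus at about its EC50 of 1 µM final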); settings: Jurkat NFAT-bla M1, carbachol, beta-lactamase ratio, 5 h; at 17.2 µM (top of the series) unless noted
In short: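 Jurkat cells with NFAT-driven β-lactamase reporter and co-expressed M1 receptor, stimulated with carbachol (final 1 uM, ~EC50), compound titration, 5 h at 37 °C. CCF4 loaded 1 h at RT; 460/530 nm ratio gave %activity and AC50.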

[23] = Stat Signaling Pathway (AID 446; active = well fitted curve in either direction with a large enough effect, not every such curve was filed as active;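 note: ME-180 cervical cancer cells given 40 pM IL-6 alongside compound; SIE-controlled beta-lactamase reporter measured as 460/530 nm FRET emission ratio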); settings: ME-180 SIE beta-lactamase reporter, IL-6 stimulated, 5 h; at 17.2 µM (top of the series) unless noted
In short: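 ME-180 cells carrying a SIE-driven beta-lactamase reporter are stimulated with 40 pM IL-6 for 5 h at 37C in the presence of compound. The 460/530 nm FRET substrate ratio is read after 2.5 h at RT. Data are normalised to 300 pM IL-6 and to 125 nM JAK inhibitor controls.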

[24] = molecular target: 3',5'-cyclic-AMP phosphodiesterase 4B (Homo sapiens) (UniProt Q07343); assay: qHTS Assay for Inhibitors of PDE-IV (AID 607; active = well fitted activation curve with a large enough effect in the main read-out, with a control signal flat, not every such curve was filed as active)
In short: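 HEK293 ACTOne cells with CNG channel (1000/well), endogenous PDE4; membrane potential dye, compounds up to 22.9 uM final. Fluorescence Ex 535/Em 590; RO 20-1724 (100 uM final) as reference.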

[25] = molecular target: Guanine nucleotide-binding protein G(i) subunit alpha-1 (Homo sapiens) (UniProt P63096); assay: qHTS Assay for Inhibitors of RGS12 GoLoco Motif Activity (Green Fluorophore) (AID 879);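 note: negative values mean loss of peptide binding seen as reduced polarization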
In short: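 Fluorescence polarization assay: 50 nM Gαi1 with 10 nM FITC-labeled RGS12 GoLoco peptide in 10 mM Tris pH 7.5, 150 mM NaCl, 0.1 mM GDP, 0.05% NP40, 10 min at room temperature with compound.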

[26] = molecular target: Cytochrome P450 3A4 (Homo sapiens) (UniProt P08684); assay: qHTS Assay for Activators of Cytochrome P450 3A4 (AID 885); note: nearly all actives have a fitted effect of over 65% in size
In short: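 Human CYP3A4 (20 nM) with Luciferin-PPXE at 25 uM (its KM) in 200 mM KPO4; 10 min compound preincubation, then NADPH regeneration and 60 min reaction at RT. Luciferin read by luminescence; normalized to 57 uM ketoconazole full inhibition.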

[27] = molecular target: Pyruvate kinase PKM (Homo sapiens) (UniProt P14618); assay: qHTS Assay for Activators of Human Muscle Pyruvate Kinase (AID 954; active = well fitted curve in the direction sought with a large enough effect, not every such curve was filed as active)
In short: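 Purified human PKM2 (0.1 nM) with 0.5 mM PEP (Km) and 0.1 mM ADP in 50 mM imidazole pH 7.2, KCl, MgCl2, 1 h at room temperature; ATP formed read by coupled luciferase luminescence. Normalized to no-enzyme/110 uM thiadiazolimine inhibition; 0.3 nM enzyme column for activation.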

[28] = molecular target: Pyruvate kinase (Leishmania mexicana) (UniProt Q27686); assay: qHTS Validation Assay for Activators of Leishmania Mexicana Pyruvate Kinase (AID 959)
In short: (§2)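 Compounds are tested as eight-point concentration series. Reactions contain 0.2 nM LmPYK E451W, 0.5 mM PEP, 0.1 mM ADP, 7 mM MgCl2 and 50 mM KCl at pH 7.2, run 1 h at room temperature, then read by PKLight luminescence.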

[29] = molecular target: Alpha-galactosidase A (Homo sapiens) (UniProt P06280); assay: Counterscreen for Glucocerebrosidase Inhibitors: qHTS Assay for Human alpha-Galactosidase at pH 4.5 (AID 992)
In short: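 Human enzyme (2 nM) with 80 uM 4-methylumbelliferyl alpha-D-galactopyranoside in 50 mM citric acid, 0.005% Tween-20, pH 4.5, 20 min at room temperature. Compounds 0.7 nM–77 uM; fluorescence Ex 365/Em 440 after pH 10 stop; AC50 from Hill fits.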

[30] = AP1 Signaling Pathway (AID 357; active = well fitted curve in either direction with a large enough effect, not every such curve was filed as active;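 note: ME-180 reporter cells stimulated with EGF at its EC50 level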); settings: ME-180 (cervical carcinoma) AP-1-bla reporter, EGF-induced, beta-lactamase ratio, 5 h; at 17.2 µM (top of the series) unless noted
In short: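 A ratiometric CCF4 readout (405 nm excitation; 460 and 530 nm emission) quantified AP-1-driven beta-lactamase in ME-180 cells after 5 h with compound and EC50 EGF; AC50 values were derived for activators and inhibitors.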

[31] = qHTS Assay for Identification of Small Molecule Agonists for Thrombopoietin (TPO) Signaling Pathway (AID 917)
In short: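 Murine Ba/F3 cells stably expressing human TPO receptor and a Glycoprotein IIb promoter–luciferase reporter were IL-3-starved overnight, then treated with compounds plus TPO (26 pM final, its EC50) for 24 hrs at 37 C; luminescence was read.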

[32] = molecular target: Muscarinic acetylcholine receptor M1 (Rattus norvegicus) (UniProt P08482); assay: qHTS Assay for Antagonists of Acetylcholine Muscarinic M1 Receptor: Kinetic Measurement of Intracellular Calcium Response (AID 943);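 note: Fluo-4 calcium signal as peak divided by basal fluorescence over 4 min; nearly all actives have a fitted effect of over 75% in size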
In short: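 Rat M1-CHO cells, 2000/well, overnight → Fluo-4 no-wash dye with probenecid, 1 h 37C → compound 10 min, room temp → basal read 6 s → carbachol EC80 (100 nM) → 4 min kinetic read; peak/basal.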

[33] = molecular target: Pyruvate kinase (Leishmania mexicana) (UniProt Q27686); assay: qHTS Validation Assay for Inhibitors of Leishmania Mexicana Pyruvate Kinase (AID 945)
In short: as §2

Chain of Glucocorticoid receptor (Homo sapiens) (P04150 whole entry, looked up, the tested form may be a part): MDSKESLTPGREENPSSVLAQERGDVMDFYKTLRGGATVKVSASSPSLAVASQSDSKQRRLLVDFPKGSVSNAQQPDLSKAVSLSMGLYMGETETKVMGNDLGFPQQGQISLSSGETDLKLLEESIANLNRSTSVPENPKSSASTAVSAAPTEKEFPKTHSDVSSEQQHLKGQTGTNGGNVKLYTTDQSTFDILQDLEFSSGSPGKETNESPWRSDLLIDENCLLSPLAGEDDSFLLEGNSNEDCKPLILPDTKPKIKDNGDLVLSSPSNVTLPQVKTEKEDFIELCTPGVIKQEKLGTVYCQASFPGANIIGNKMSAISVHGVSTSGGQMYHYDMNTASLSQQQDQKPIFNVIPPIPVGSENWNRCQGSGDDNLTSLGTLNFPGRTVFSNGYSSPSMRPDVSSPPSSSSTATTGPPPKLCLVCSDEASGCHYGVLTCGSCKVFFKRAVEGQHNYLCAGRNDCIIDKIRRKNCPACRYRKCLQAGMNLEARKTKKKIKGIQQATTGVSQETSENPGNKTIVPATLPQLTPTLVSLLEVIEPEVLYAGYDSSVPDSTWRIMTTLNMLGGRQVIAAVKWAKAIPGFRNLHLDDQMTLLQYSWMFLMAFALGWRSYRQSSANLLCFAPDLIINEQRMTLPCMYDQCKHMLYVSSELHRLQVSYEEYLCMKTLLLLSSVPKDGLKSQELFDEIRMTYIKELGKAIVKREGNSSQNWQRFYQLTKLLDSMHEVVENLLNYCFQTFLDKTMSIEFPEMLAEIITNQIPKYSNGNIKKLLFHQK
Chain of Cytochrome P450 1A2 (Homo sapiens) (P05177 whole entry, looked up): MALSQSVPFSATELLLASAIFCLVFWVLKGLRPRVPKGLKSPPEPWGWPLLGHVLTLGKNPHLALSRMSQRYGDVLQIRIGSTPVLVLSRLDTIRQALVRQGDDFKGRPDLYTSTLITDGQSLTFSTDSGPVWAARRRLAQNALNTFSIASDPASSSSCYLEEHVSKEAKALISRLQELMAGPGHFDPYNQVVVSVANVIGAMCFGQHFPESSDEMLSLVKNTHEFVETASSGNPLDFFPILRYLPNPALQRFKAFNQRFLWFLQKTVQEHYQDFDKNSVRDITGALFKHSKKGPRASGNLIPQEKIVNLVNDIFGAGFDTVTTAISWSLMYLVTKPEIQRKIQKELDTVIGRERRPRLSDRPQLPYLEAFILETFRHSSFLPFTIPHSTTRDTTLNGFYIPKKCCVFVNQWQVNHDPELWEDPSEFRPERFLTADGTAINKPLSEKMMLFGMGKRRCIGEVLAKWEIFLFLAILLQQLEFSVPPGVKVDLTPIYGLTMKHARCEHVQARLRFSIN
Chain of Guanine nucleotide-binding protein G(i) subunit alpha-1 (Homo sapiens) (P63096 whole entry, looked up): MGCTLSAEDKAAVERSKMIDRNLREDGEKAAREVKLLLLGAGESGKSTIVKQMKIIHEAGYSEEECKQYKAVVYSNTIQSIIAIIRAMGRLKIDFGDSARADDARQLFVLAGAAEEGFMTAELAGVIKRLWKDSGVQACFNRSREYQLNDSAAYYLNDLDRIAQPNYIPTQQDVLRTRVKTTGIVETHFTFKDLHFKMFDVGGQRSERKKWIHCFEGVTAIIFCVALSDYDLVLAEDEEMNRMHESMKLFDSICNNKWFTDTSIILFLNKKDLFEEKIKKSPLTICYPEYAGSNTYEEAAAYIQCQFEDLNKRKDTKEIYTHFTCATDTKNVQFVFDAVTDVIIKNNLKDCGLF
Chain of Pyruvate kinase PKM (Homo sapiens) (P14618 whole entry, looked up): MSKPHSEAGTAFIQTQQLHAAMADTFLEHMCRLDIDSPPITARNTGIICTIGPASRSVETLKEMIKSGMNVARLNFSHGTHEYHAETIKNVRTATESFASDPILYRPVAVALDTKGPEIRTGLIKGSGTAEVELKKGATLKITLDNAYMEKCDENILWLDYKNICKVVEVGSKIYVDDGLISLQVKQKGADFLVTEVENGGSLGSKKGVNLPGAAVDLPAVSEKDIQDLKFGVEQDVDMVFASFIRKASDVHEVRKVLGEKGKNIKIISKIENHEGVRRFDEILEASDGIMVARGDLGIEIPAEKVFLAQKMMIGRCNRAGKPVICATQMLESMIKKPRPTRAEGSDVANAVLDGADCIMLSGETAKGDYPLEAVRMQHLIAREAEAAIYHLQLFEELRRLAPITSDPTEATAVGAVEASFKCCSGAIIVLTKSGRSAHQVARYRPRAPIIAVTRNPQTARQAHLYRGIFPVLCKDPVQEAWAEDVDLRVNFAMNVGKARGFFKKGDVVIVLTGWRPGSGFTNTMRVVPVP
Chain of Pyruvate kinase (Leishmania mexicana) (Q27686 2-499 E452W): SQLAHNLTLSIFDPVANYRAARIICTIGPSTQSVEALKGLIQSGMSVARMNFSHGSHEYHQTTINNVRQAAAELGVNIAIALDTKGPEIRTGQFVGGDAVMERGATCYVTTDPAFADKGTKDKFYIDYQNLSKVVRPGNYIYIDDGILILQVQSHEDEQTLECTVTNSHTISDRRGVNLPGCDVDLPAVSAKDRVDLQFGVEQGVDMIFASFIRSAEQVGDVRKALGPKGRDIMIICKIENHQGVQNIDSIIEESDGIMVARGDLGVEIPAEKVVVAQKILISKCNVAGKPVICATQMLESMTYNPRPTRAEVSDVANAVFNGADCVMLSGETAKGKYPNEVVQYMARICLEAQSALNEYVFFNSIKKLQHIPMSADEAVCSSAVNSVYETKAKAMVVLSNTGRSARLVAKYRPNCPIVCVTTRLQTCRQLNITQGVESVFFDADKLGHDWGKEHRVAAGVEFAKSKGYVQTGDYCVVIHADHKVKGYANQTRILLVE
Chain of Alpha-galactosidase A (Homo sapiens) (P06280 whole entry, looked up): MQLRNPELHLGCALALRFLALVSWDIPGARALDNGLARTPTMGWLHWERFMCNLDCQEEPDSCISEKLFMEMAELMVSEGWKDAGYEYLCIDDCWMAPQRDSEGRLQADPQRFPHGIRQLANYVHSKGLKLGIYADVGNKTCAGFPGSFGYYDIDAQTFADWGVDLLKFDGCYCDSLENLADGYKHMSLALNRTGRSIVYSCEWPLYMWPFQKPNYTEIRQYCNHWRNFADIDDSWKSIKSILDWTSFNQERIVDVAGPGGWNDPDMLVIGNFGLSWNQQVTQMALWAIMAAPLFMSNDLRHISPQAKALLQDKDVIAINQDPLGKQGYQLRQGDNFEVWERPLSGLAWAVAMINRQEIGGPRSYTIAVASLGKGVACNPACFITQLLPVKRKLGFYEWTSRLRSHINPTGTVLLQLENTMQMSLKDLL
Chain of 3',5'-cyclic-AMP phosphodiesterase 4B (Homo sapiens) (Q07343 whole entry, looked up): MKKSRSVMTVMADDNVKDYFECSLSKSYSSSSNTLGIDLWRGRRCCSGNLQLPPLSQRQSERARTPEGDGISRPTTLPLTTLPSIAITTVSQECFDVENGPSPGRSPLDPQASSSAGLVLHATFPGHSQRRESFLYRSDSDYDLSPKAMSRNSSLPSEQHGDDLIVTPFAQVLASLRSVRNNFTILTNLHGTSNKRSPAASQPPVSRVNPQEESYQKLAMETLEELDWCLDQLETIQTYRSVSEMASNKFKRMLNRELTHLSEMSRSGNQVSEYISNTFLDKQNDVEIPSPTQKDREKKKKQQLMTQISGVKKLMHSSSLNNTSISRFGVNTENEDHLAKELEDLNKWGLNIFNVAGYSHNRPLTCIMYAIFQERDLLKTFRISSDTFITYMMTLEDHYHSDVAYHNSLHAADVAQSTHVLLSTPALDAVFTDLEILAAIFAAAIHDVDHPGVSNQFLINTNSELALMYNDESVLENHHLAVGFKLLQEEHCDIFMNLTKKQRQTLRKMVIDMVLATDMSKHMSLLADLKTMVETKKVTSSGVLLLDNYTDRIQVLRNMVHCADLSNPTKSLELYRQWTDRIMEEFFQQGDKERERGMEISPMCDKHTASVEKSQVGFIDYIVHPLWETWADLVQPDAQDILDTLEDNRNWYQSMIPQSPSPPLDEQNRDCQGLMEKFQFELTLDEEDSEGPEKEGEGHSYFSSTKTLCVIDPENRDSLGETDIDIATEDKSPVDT
Chain of Muscarinic acetylcholine receptor M1 (Rattus norvegicus) (P08482 whole entry, looked up): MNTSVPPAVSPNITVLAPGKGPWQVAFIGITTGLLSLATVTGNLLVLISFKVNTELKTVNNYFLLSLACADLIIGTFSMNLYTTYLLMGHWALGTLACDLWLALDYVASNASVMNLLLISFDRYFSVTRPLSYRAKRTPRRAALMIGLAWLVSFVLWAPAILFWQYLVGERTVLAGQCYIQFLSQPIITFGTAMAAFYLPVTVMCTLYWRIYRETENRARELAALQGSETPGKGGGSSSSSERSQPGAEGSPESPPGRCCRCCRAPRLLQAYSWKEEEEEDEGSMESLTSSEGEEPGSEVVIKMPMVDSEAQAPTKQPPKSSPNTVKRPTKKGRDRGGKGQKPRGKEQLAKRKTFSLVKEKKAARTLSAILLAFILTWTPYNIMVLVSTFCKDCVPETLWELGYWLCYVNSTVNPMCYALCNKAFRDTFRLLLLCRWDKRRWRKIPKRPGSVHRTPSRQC
Chain of DNA dC->dU-editing enzyme APOBEC-3G (Homo sapiens) (Q9HC16 whole entry, looked up): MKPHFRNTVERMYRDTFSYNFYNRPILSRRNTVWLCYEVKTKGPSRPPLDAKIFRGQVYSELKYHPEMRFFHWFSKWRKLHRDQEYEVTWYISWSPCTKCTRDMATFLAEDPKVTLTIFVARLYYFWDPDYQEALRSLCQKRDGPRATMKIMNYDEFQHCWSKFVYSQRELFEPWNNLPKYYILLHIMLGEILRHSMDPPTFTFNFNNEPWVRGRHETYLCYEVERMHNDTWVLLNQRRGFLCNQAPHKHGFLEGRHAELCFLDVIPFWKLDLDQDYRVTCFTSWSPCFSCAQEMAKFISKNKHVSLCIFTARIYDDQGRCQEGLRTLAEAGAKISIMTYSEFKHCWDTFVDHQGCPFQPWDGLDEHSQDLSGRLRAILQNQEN

## CNc1cc(OC)c(C(=O)N[C@@H]2CCN(Cc3ccccc3)[C@H]2C)cc1Cl
[1]
  Potency: 31.6 µM (active)
[2]
  Potency: > 46 µM
[3]
  Potency: > 46 µM
[4]
  Potency: inactive
[5]
  Potency: inactive
[6]
  outcome: inactive
[7]
  Potency: inactive
[8]
  Potency: inactive
[9]
  Potency: 6.31 µM (active)
[10]
  Potency: 14.1 µM (active)
[11]
  Potency: inactive
[12]
  Potency: inactive
[13]
  Potency: inactive
[14]
  Potency: inactive
[15]
  Potency: inactive
[16]
  Potency: inactive
[17]
  Potency: inactive
[18]
  Potency: inactive
[19]
  Potency: inactive
[20]
  Potency: inactive
[21]
  Potency: inactive

## O=C(/C=C\c1ccc(O)c(O)c1)OCCc1ccccc1
[1]
  Potency: 1 µM (active)
[22]
  activity change, negative = inhibition: -12.2% [at 38 µM]
[23]
  activity, negative = inhibition: -10.7% [at 38 µM]
[2]
  Potency: > 46 µM
[3]
  Potency: > 46 µM
[24]
  Potency: inactive
[25]
  outcome: inactive
[26]
  Potency: inactive
[27]
  outcome: inactive
[28]
  Potency: inactive
[29]
  outcome: inactive

## CC(C)(C)c1nnc2sc(SCC(=O)c3ccccc3)nn2c1=O
[30]
  activity change, negative = inhibition: 2.49%
[2]
  Potency: > 20.6 µM

## Cc1cc(C)c(/C=C2/C(=O)Nc3ccccc32)[nH]1
[1]
  Potency: 0.794 µM (active)
[23]
  activity, negative = inhibition: -25.4% [at 38 µM]
[24]
  Potency: inactive
[25]
  outcome: inactive
[31]
  Potency: inactive
[32]
  Potency: inactive
[33]
  Potency: inactive
[27]
  outcome: inactive
[29]
  outcome: inactive
